Rows were chosen to be rich in hits. Some 7.9% of all compounds tested hit in one or more screens of this group.
KB-3-1 tox = KB-3-1 parental cell cytotoxicity; Potency, µM (titrated, usually from 46.1 µM), most hits filed as cytotoxic; KB-3-1 viability, CellTiter-Glo ATP luminescence, 72 h; hit rate 1.4% among 400,000; further: nearly all actives have a fitted effect of over 60% in size
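KB-3-1 cells, DMEM (no phenol red) + 10% FBS; compound by pin transfer, 72 h, 37 °C. Readout: CellTiter-Glo luminescence after 10 min. Data normalized, curve-fitted.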
MCF10A rereplic = induces DNA re-replication in MCF 10a normal breast cells | MCF 10A DNA re-replication, Hoechst nuclear intensity, 48 h | Potency, µM (doses to about 46.1 µM), actives largely listed as activators | hit rate 2.9% among 350,000; further: nearly all actives have a fitted effect of over 50% in size
HT1080 IDH1KD tx = HT-1080 IDH1 knockdown cell toxicity (counter line); HT-1080 IDH1 knockdown viability, ATP luminescence, 48 h; Potency, µM (series often up to 46.1 µM), most hits filed as cytotoxic; hit rate 2% among 360,000
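IDH1KD HT-1080 cells, 750/well, RPMI + 5% FBS; compound pinned after 2 h settling; 48 h, 37 °C; CellTiter-Glo luminescence; % activity normalised to DMSO and no-cell wells; curves fitted, classed by r2 and efficacy.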
SW480 rerep = DNA re-replication induction in SW480 cells; SW480 DNA re-replication, Hoechst DNA content imaging, 48 h; AID 624297; Potency, µM (series often up to 46.1 µM), actives largely listed as activators; hit rate 1.8% among 340,000; further: nearly all actives have a fitted effect of over 55% in size
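250 cells/well; 23 nL cpd via pin tool; 48 hr, 37 C, 5% CO2; Hoechst 40 min; imager read of total nuclear intensity, ex 405/em 500-530 nm.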
HT1080-NT tox = kills 2HG-producing HT-1080-NT fibrosarcoma cells; hit rate 1.6% among 360,000; Potency, µM (highest dose often 46.1 µM), usual class: cytotoxic; HT-1080-NT fibrosarcoma viability, CellTiter-Glo ATP luminescence, 48 h;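 further: NT is the 2HG producing partner of a matched IDH1 knockdown line; nearly all actives have a fitted effect of over 55% in size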
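A 48-hour cytotoxicity screen used HT-1080-NT cells plated 2 hours before compound delivery. ATP-based CellTiter-Glo luminescence measured viability, normalized to DMSO and no-cell controls.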
KB-V1 cytotox = KB-V1 MDR subline cytotoxicity. KB-V1 MDR cells viability, CellTiter-Glo, 72 h. Potency, µM (doses to about 46.1 µM), most hits filed as cytotoxic. hit rate 3.4% among 400,000; further: nearly all actives have a fitted effect of over 60% in size
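Potencies derive from concentration-effect curves fitted to normalized luminescence (CellTiter-Glo) of KB-V1 cells treated for 72 h at 37 degrees C in phenol-red-free DMEM containing 10% FBS.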
A number is an active result; – = inactive; ? = inconclusive; · = not tested or not shown; [ ] = dose if it differs, or a comment. The call rests on the fitted dose curve; in most records, active means well fitted curve in the direction sought with a large enough effect; inconclusive means small, poorly fitted or top-dose-only effect, or another doubt; inactive means no such curve, though single readings can be large; an effect the other way counts as inactive or inconclusive.

SMILES	KB-3-1 tox	MCF10A rereplic	HT1080 IDH1KD tx	SW480 rerep	HT1080-NT tox	KB-V1 cytotox
CC(=O)C(N=Nc1ccccc1)(Sc1nnc(-c2ccccc2)n1-c1ccccc1)C(C)=O	?	–	–	?	–	12µM
CCc1ccccc1NC(=O)CN(C)C(=O)CSc1nc2cc(Cl)ccc2s1	–	–	–	?	–	15µM
Cc1cc(NC(=O)COCc2cc(-c3ccc(F)cc3)on2)ccc1Br	?	·	·	·	·	–
CCOC(=O)C1=C(N)n2c(s/c(=C/c3ccco3)c2=O)=C(C(=O)OC)C1c1ccco1 (centres undefined)	8.2µM	6.51µM	14.6µM	13µM	13µM	?
CCOC(=O)c1cc([N+](=O)[O-])sc1NC(=O)c1ccc(S(=O)(=O)N2CC3(C)CC2CC(C)(C)C3)cc1 (centres undefined)	4.61µM	?	–	?	–	?
Cc1ccc(/C=C2/CNC/C(=C/c3ccc(C)cc3)C2=O)cc1	3.26µM	?	23.1µM	4.61µM	14.6µM	4.11µM
NC(=O)c1cccn1-c1ncc(C(F)(F)F)cc1Cl	–	–	–	–	–	–
CCc1nc2ccc(C(=O)NCCCN3CCCC3=O)cn2c1N(C)C(=O)COc1ccccc1	–	·	–	·	–	–
CC(=O)c1cccc(-c2ccnc3c2CC(C(=O)Nc2cccc(OC(F)(F)F)c2)O3)c1 (centres undefined)	–	·	16µM	·	?	–
CC1CCN(C(=S)Nc2ccc3nc4n(c(=O)c3c2)CCCCC4)CC1	–	?	–	–	–	6.5µM
O=C1NC[C@H](CCCCN2CCN(CCC3CCCCC3)C(=O)C2=O)N(CCc2ccc(O)cc2)C1=O	?	·	–	·	–	?
N#C/C(=C\c1ccco1)C(=O)NCc1ccccc1	–	–	–	–	–	–
COc1ccc(NC(=O)c2cc(Br)ccc2Cl)c([N+](=O)[O-])c1	–	?	–	–	–	–
C=CCN1C(=O)c2ccccc2Sc2ccc(C(=O)N3CCN(C)CC3)cc21	–	–	–	–	–	9.2µM
COc1ccc(C(=O)Nc2ccc3[nH]c(-c4cccc(OC)c4)cc(=O)c3c2)cc1	0.73µM	0.58µM	?	0.65µM	?	–
COc1cccc(C(=O)N2N=C(c3ccccc3)CC2(O)C(F)(F)F)c1 (centres undefined)	–	?	–	–	–	16.4µM
O=C(O)c1ccc(CNCc2ccc(Cl)cc2)s1	–	·	·	·	·	?
Nc1nc2ccccc2n1/N=C/c1ccc2c(c1)OCO2	–	–	–	21µM	–	?
CCCNC(=O)Cn1c(=O)n(CC2CCC(C(=O)NC)CC2)c(=O)c2sccc21 (centres undefined)	–	·	·	·	·	?
COc1cccc(CN(C)C(=O)c2cc(S(=O)(=O)NCc3ccccc3)ccc2C)c1OC	–	–	–	–	–	18µM
Cc1ccc(Nc2ncnc3sc(C)c(C)c23)cc1	–	–	–	–	?	?
O=C(NCCc1nc2ccccc2n1Cc1c(F)cccc1Cl)c1ccco1	–	·	·	·	·	–
COc1ccccc1CN1CCC(CNC(=O)c2cnn(-c3ccc(C)c(C)c3)c2C2CCN(C(=O)OC(C)(C)C)CC2)CC1	–	·	·	·	·	–
CCC(=O)N1CCc2cc(S(=O)(=O)NC(Cc3ccccc3)C(=O)Nc3cccc(OC)c3)ccc21 (centres undefined)	–	·	·	·	·	–
Cc1ccc(-c2csc(NC(=O)/C=C/c3cccs3)n2)cc1C	?	?	–	–	–	9.2µM
SMILES	KB-3-1 tox	MCF10A rereplic	HT1080 IDH1KD tx	SW480 rerep	HT1080-NT tox	KB-V1 cytotox
CC(=O)Cc1nsc(NC(=O)c2ccc(-c3ccccc3Cl)o2)n1	?	11.6µM	?	?	–	?
Cc1cc(C(=O)N/N=C/c2ccc(Cl)c([N+](=O)[O-])c2)c(C)n1-c1ccc(F)cc1	5.8µM	12µM	21µM	–	?	?
O=C(O)COc1ccc(/C=C2/SC(=S)N(Cc3ccccc3)C2=O)cc1	–	–	–	–	–	–
Cc1nn(-c2ccccc2)c2c1N(CC(=O)NCc1ccc(N(C)C)cc1)C(=O)CS2	–	·	·	·	·	–
COc1cc(CN2CCc3nc(N4CCN(c5ncccn5)CC4)ncc3C2)cc(OC)c1OC	?	·	·	·	·	6.5µM
Cc1c(Cl)cccc1NC(=O)CNc1cccc(S(=O)(=O)N(C)C)c1	–	–	–	–	–	16µM
